# Experimental data reported in PubChem BioAssay AID2417 (National Center for Advancing Translational Sciences (NCATS), 2010).
# Hit rate of the full screen: of about 140,000 compounds, about 4,300 (3.1%) were called active. About 21% were inconclusive and are not listed. For the sample, actives were picked, then their nearest neighbours and some compounds at random. Values without a mark were called inactive.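 Rule for the calls: active = readout at or below -70, meaning at least 70% loss of cells showing the perinucleolar compartment, a nuclear body marking cancer cells; inconclusive = readout between -30 and a set limit; inactive = the rest.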
# Test: High Content Assay for Compounds that inhibit the Assembly of the Perinucleolar Compartment
# Details: PC3M PTB-GFP, PNC prevalence imaging, 16 h; at 10 µM; active compounds read low
# From the text: High Content Assay for Compounds that inhibit the Assembly of the Perinucleolar Compartment NIH Chemical Genomics Center [NCGC] NIH Molecular Libraries Probe Centers Network [MLPCN] MLPCN Grant: MH082371-01A2 Assay Submitter (PI): Sui Huang, Northwestern University, Feinberg School of Medicine, Cell and Molecular Biology, Chicago, Illinois. The perinucleolar compartment (PNC) is a non-membrane-bound nuclear subdomain that is associated with but structurally distinct from the nucleolus. The PNC is a heritable trait, in which the number of PNCs per cell in daughter cells often mimics that of their mother cells. The PNC is heterogeneous in shape, is stable through interphase, disassembles during mitosis, and reassembles in early G1. The PNC is concentrated with newly synthesized RNA polymerase III (pol III) RNAs (MRP RNA, RNAse P H1 RNA, hY RNAs[hY1, 2, 5], Alu RNA, and SRP [7SL] RNA) and RNA binding proteins (nucleolin, PTB, CUG-BP, KSRP, Raver1, Raver2, and Rod). […] Extensive in vitro studies have shown that the PNC is unique to tumor cells and preferentially forms in tumor cells derived from solid tissues. Examination of cancer cell lines from various origins and malignant capacities has shown that PNC prevalence correlates with the malignancy of tumors and has the potential to be developed as a pan-cancer prognostic marker. […] Although the PNC is associated with a DNA locus and a handful of components have been identified, much remains to be investigated regarding the structure and function of the PNC and its mechanistic link to cancer. We have previously shown that PNC prevalence reduction is a valid strategy to identify compounds that can be used to study the structure and function of the PNC. It is necessary, however, to create a screening platform that is able to test a large number of compounds in an automated fashion. Here we report the development and robustness of an automated whole-cell phenotypic image-based screening assay that is capable of identifying such compounds.
# PNC High Content Imaging Assay Procedure: 1. Cells at a density of 75-90% confluency in T175 flasks were harvested using 7 ml TrypLE Express cell dissociation reagent. After dissociation (5 minutes room temperature incubation) 10 ml of complete media was added to the TrypLE/cell suspension. The liquid was transferred to a 50 ml Conical tube and cells were pelleted at 1000 RPM for 5 min. Supernatant was removed and cells were resuspended to a final density of 150-200 cells/ul in complete media. 2. Cells were plated in 5 ul volume (750-1000 cells/well) into 1536 well Black uclear Aurora Low Base plates and allowed to recover and adhere at 37 C in a humidified 5% CO2 incubator for 4 hours. 3. After 4 hour incubation, compound libraries (23 nl of […] in columns 5-48) were transferred to the plates in duplicate using a 1536 well pintool. Camptothecin positive control (59 uM final) was added to column 2 and 1:3 dilutions of camptothecin was added to column 3. DMSO negative controls were present in columns 1 and 4. 4. After a 16 hour incubation in the 37 C incubator, cells were fixed by the addition of 4 ul of 6% EM grade paraformaldehyde (containing 0.1% triton X 100) directly to the cells. The plates were incubated at room temperature for 20 minutes. The liquid was removed using a 32 channel Kalypsys aspirator and the fixed cells were washed twice with 5 ul PBS followed by a final addition of 5 ul PBS containing 1 ug/ml Hoechst 33342. 5. Fixed plates were sealed and sotred at 4C until imaged. 6. Plates were imaged on an InCell 1000 automated microscope using a 20 x objective, a standard FITC filter set, no camera binning, and an exposure time of ~100-150 msec/well. 7. Data analysis. PNC prevalence was determined using the Multitarget analysis module from InCell Workstation software (V3.5 ) and analysis was run on a quad core workstation using the Incell Developer Toolbox (V1.7). […]
row,Compound,"activity change (PNC), negative = inhibition"
1,COc1ccc(CCNC(=O)c2ccco2)cc1,24.7%
2,O=C(O)CSCC(=O)Nc1cccc(C(F)(F)F)c1,-17.2%
3,CCOC(=O)N1CCN(C(=O)COc2ccc(Br)cc2)CC1,-29.5%
4,CC1=C(C(=O)Nc2ccccc2)C(c2cccs2)C(C#N)=C(SCC#N)N1 (stereo unspecified),-107% (active)
5,O=C(CCN1C(=O)c2ccccc2C1=O)NNC(=O)c1ccc(Cl)cc1Cl,53%
6,CCOC(=O)c1cccnc1NC(=O)c1ccncc1,-1.7%
7,O=C(NCCCO)/C(=C\C=C\c1ccccc1)NC(=O)c1ccccc1Cl,26.4%
8,CCOC(=O)c1ccc(N/C(=N/S(=O)(=O)c2ccccc2)c2ccccc2)cc1,3.77%
9,COC(=O)C1C(=O)NCC1c1ccc(C)cc1 (stereo unspecified),-2.49%
10,COc1cccc(NC(=O)CN2CCN(c3nc(-c4cccc(OC)c4)cs3)CC2)c1,43%
11,Cc1ccc(NN=C2C(=O)OC(C)(C)OC2=O)c(C)c1,57.8%
12,O=C(NCc1cccs1)C(=O)NCC1OCCCN1S(=O)(=O)c1ccc(F)cc1 (stereo unspecified),17.8%
13,COc1ccc(NC(=O)c2c(SC)nsc2SC)cc1,-6.12%
14,COc1ccc(S(=O)(=O)NC(CC(=O)NCc2ccccc2OC)c2ccco2)cc1 (stereo unspecified),32.4%
15,CC(=O)Nc1ccc(S(=O)(=O)NC(C)C(=O)OCC(=O)NC2CCCC2)cc1 (stereo unspecified),5.59%
16,CNS(=O)(=O)c1ccc(N2CCCC2=O)c([N+](=O)[O-])c1,-24.4%
17,O=C(NCCc1ccccc1)C1CCC(Cn2c(=O)c3ccccc3n(Cc3cccnc3)c2=O)CC1 (stereo unspecified),13.2%
18,COc1ccc(NC(=O)c2sccc2SCC#N)cc1,-88.1% (active)
19,Cc1cnc(NC(=O)CSc2nnc(-c3ccccc3)n2Cc2ccccc2)s1,-8.74%
20,CCCC(=O)C1CCN(Cc2ccccc2)CC1,-25.7%
21,COc1cc(C2C(C(=O)Nc3ccccc3OC)=C(C)Nc3ncnn32)ccc1O (stereo unspecified),17.6%
22,COC(=O)c1ccc(Cc2ccccc2)o1,13.6%
23,CC(=O)NC1=NN(C(C)=O)C(C)(c2ccc(C)cc2)S1 (stereo unspecified),54.1%

row,Compound,"activity change (PNC), negative = inhibition"
1,O=C(c1cccs1)n1nc(NCc2ccccc2)nc1NCc1ccccc1,-4.14%
2,C/C=C/c1ccc(OCCOc2ccc(C=O)cc2OC)c(OC)c1,-108% (active)
3,CCOC(=O)c1[nH]c2ccc(OC)cc2c1NC(=O)N1CCOCC1,-102% (active)
4,Cc1ccccc1NC(=O)CNc1ccccc1N1CCCCC1,-94.9% (active)
5,Cc1ccc(N(C(=O)c2ccc(CN3CCOCC3)o2)C(C(=O)NCCC(C)C)c2cccs2)c(C)c1 (stereo unspecified),4.19%
6,O=C(CN1CCOCC1)N1CCCc2c1c(=O)oc1ccc(OCc3ccccc3)cc21,-90.3% (active)
7,O=C(Nc1nc(-c2ccc3c(c2)OCO3)cs1)c1ccncc1,-83.5% (active)
8,Cc1c(C2=CCN(S(=O)(=O)c3ccc(Cl)cc3)CC2)c2ccccc2n1C,30.7%
9,O=S(=O)(c1ccc(F)cc1)N1CCN(C(=S)NCc2ccco2)CC1,8.43%
10,CNC(=S)N1CCN(c2ccccn2)CC1,-10.5%
11,CCOC(=O)NN1C(=O)c2ccccc2NC1c1ccccc1O (stereo unspecified),19.7%
12,CSc1ccc(/C=C/C(=O)NC23CC4CC(CC(C4)C2)C3)cc1,11.8%
13,O=C(COC(=O)/C=C/c1nc2ccccc2s1)Nc1ccccc1Oc1ccccc1,-108% (active)
14,Cc1cc(O)ccc1NC1=CC(=O)CC(C)(C)C1,-15.4%
15,Cc1nn(Cc2ccc(Cl)cc2)c(Cl)c1/C=N/NC(=O)c1cccnc1,35.8%
16,CCOCc1nnc(NC(=O)CSc2ccc(C)cc2)s1,-89.8% (active)
17,COc1ccccc1C1SCCN1C(=O)c1ccc([N+](=O)[O-])cc1 (stereo unspecified),15%
18,CCCNC(=O)c1ccccc1NC(=O)CSCc1ccc(OC)cc1,-26.5%
19,O=C(Nc1cn(-c2ccccc2)nc1-c1ccccc1)c1ccccc1,22.3%
20,N#CCCN1CCN(S(=O)(=O)c2ccc(S(=O)(=O)NC3CC3)cc2)CC1,-11.6%
21,COc1cc(OC)cc(C(=O)Nc2ccc(S(=O)(=O)Nc3cc(C)on3)cc2)c1,-25.6%
22,Cc1ccc(C(C)(C)C)c(OCCCCN2CCCC2)c1,-12.5%
23,CCOC(=O)Cc1csc(NC(=O)CSc2ccc(Br)cc2)n1,34.9%
